Records with an inconclusive call do not appear. Activity calls are given as the source filed them. How the source made its calls: active means hit-call score of the fitted dose curve at least 0.9, where 1 is the maximum; inconclusive means response in the unintended direction; inactive means score below 0.9.
Columns and labels:
[1] = read-out: HMG-CoA synthase (HMGCS2), HMGCS2 (gene 3158); test: CLD_HMGCS2_6hr: CellzDirect (CLD) Gene Expression Assay for HMG-CoA synthase (HMGCS2) at 6 hours (AID 2283682);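 further: actives raise HMGCS2 transcript above the 0.2% DMSO vehicle baseline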
Outline: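 Primary human hepatocytes dosed daily with fresh chemical, 0.2% DMSO vehicle; HMGCS2 mRNA measured at 6 h by qNPA chemiluminescence. Gain of signal fitted against DMSO; cytotoxicity flagged from phase-contrast morphology.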

[2] = read-out: Cytochrome P450 2B6 (Homo sapiens) (UniProt P20813); test: CLD_CYP2B6_24hr: CellzDirect (CLD) Gene Expression Assay for xenobiotic metabolism (CYP2B6) at 24 hours (AID 2283686)
Outline: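 Primary human hepatocytes dosed daily for two days with fresh solutions, harvested at 24 hours; mRNA induction quantified by qNPA chemiluminescence, gain of signal vs 0.2% DMSO vehicle. Cytotoxicity annotated from phase-contrast morphology.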

[3] = read-out: Cytochrome P450 2C19 (Homo sapiens) (UniProt P33261); test: CLD_CYP2C19_24hr: CellzDirect (CLD) Gene Expression Assay for xenobiotic metabolism (CYP2C19) at 24 hours (AID 2283687);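 further: activity means mRNA induction above DMSO vehicle baseline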
Outline: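 Primary human hepatocytes (two donor preparations) dosed daily with fresh test chemical in 0.2% DMSO vehicle; CYP2C19 mRNA induction measured at 24 h by quantitative nuclease protection assay with chemiluminescence, fitted for gain of signal versus DMSO.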

[4] = read-out: Cytochrome P450 2C9 (Homo sapiens) (UniProt P11712); test: CLD_CYP2C9_24hr: CellzDirect (CLD) Gene Expression Assay for xenobiotic metabolism (CYP2C9) at 24 hours (AID 2283688);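 on AC50: potency for induction meaning a rise in CYP2C9 mRNA over DMSO vehicle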
Outline: (§1)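 Primary human hepatocytes from two donor preparations, dosed daily for two days at multiple concentrations; vehicle 0.2% DMSO. CYP2C9 mRNA induction at 24 h measured by qNPA chemiluminescence relative to DMSO; cytotoxicity annotated from morphology.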

[5] = read-out: Cytochrome P450 3A4 (Homo sapiens) (UniProt P08684); test: CLD_CYP3A4_24hr: CellzDirect (CLD) Gene Expression Assay for xenobiotic metabolism (CYP3A4) at 24 hours (AID 2283689)
Outline: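 Primary human hepatocytes from two donors dosed daily with fresh compound for two days, 0.2% DMSO vehicle. CYP3A4 mRNA at 24 hr by qNPA chemiluminescence; gain-of-signal fit versus DMSO, cytotoxicity flagged by morphology.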

[6] = read-out: xenobiotic metabolism (CYP1A2), CYP1A2 (gene 1544); test: CLD_CYP1A2_24hr: CellzDirect (CLD) Gene Expression Assay for xenobiotic metabolism (CYP1A2) at 24 hours (AID 2283683)
Outline: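 Primary human hepatocytes from two donor preparations dosed daily with multiple concentrations of chemical, 0.2% DMSO vehicle. CYP1A2 mRNA at 24 h quantified by qNPA chemiluminescence; gain of signal analyzed relative to DMSO. Cytotoxicity flagged by phase-contrast morphology.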

[7] = read-out: ABC Transporter (ABCB1), ABCB1 (gene 5243); test: CLD_ABCB1_24hr: CellzDirect (CLD) Gene Expression Assay for ABC Transporter (ABCB1) at 24 hours (AID 2283684)
Outline: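 Primary human hepatocytes, two donor preparations, dosed daily with fresh solutions; vehicle 0.2% DMSO; harvested at 24 h. ABCB1 mRNA measured by quantitative nuclease protection assay (chemiluminescence); morphology-based cytotoxicity annotated.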

[8] = read-out: organic anion transporter (SLCO1B1), SLCO1B1 (gene 10599); test: CLD_SLCO1B1_24hr: CellzDirect (CLD) Gene Expression Assay for organic anion transporter (SLCO1B1) at 24 hours (AID 2283690)
Outline: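 Primary human hepatocytes (two donor preparations) dosed daily for two days with chemicals at multiple concentrations, 0.2% DMSO vehicle. SLCO1B1 mRNA at 24 h measured by qNPA chemiluminescence; induction fitted relative to DMSO.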

[9] = read-out: Broad substrate specificity ATP-binding cassette transporter ABCG2 (Homo sapiens) (UniProt Q9UNQ0); test: CLD_ABCG2_24hr: CellzDirect (CLD) Gene Expression Assay for ABC Transporter (ABCG2) at 24 hours (AID 2283685)
Outline: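 Primary human hepatocytes were dosed daily with ToxCast chemicals at multiple concentrations (vehicle 0.2% DMSO). ABCG2 mRNA was measured at 24 h by qNPA chemiluminescence; induction was scored as gain of signal versus DMSO.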

[10] = read-out: xenobiotic metabolism (CYP2C9), CYP2C9 (gene 1559); test: CLD_CYP2C9_24hr: CellzDirect (CLD) Gene Expression Assay for xenobiotic metabolism (CYP1A2) at 24 hours (AID 2283688);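 on AC50: potency for induction meaning a rise in CYP2C9 mRNA over DMSO vehicle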
Outline: as §1

Chain of Cytochrome P450 2C19 (Homo sapiens) (P33261 whole entry, looked up): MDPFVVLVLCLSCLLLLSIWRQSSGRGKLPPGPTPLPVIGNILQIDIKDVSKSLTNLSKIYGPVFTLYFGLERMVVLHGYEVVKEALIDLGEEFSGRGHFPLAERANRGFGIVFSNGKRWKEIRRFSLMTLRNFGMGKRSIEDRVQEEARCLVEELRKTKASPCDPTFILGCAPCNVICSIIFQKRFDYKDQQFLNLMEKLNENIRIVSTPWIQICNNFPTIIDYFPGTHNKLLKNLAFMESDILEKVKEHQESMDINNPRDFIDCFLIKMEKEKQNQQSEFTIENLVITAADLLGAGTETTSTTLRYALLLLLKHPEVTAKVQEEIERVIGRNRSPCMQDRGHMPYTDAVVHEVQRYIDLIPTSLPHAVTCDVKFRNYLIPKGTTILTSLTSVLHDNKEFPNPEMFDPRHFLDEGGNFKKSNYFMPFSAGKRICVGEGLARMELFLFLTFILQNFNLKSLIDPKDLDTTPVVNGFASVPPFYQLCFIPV
Chain of Cytochrome P450 3A4 (Homo sapiens) (P08684 whole entry, looked up): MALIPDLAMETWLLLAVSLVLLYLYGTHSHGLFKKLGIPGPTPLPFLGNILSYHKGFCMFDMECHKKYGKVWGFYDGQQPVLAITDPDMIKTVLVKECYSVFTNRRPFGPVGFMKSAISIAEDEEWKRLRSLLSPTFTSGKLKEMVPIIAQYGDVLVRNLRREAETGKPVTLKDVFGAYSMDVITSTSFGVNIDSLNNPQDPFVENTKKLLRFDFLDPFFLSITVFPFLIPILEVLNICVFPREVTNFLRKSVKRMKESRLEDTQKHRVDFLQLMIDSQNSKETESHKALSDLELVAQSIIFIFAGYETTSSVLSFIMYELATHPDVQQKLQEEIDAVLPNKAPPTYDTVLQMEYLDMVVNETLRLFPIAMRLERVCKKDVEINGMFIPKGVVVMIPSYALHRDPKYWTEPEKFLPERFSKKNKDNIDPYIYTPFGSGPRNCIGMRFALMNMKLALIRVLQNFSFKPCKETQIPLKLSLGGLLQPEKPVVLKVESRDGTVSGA
Chain of Broad substrate specificity ATP-binding cassette transporter ABCG2 (Homo sapiens) (Q9UNQ0 whole entry, looked up): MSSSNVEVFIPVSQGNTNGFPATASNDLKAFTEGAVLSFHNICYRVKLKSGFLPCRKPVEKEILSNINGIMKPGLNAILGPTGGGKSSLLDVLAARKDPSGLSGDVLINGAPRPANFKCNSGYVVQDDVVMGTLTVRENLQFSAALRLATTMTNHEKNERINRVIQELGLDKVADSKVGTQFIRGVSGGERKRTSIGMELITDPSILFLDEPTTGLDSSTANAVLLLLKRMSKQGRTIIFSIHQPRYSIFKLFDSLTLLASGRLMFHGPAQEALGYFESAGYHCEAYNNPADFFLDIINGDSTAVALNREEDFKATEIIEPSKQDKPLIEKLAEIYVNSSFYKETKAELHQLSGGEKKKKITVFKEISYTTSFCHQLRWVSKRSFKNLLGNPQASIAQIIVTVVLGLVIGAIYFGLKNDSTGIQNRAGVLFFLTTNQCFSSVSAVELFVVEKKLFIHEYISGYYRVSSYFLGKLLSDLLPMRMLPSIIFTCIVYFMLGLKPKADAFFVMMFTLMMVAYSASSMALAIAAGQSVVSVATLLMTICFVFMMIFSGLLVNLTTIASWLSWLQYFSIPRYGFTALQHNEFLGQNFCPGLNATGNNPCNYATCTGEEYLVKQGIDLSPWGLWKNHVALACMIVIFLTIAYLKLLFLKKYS

Nc1c(Cl)c(Cl)nc(C(=O)O)c1Cl
outcome [1]: inactive
outcome [2]: inactive
outcome [3]: inactive
outcome [4]: inactive
outcome [5]: inactive

CCOP(=S)(OCC)Oc1nc(Cl)n(C(C)C)n1
AC50 [6]: 0.975 µM (active)
outcome [7]: inactive
AC50 [2]: 0.383 µM (active)
outcome [4]: inactive
AC50 [5]: 0.677 µM (active)

COc1cc(OC)nc(NC(=O)NS(=O)(=O)c2ncccc2OCC(F)(F)F)n1
outcome [1]: inactive
outcome [6]: inactive
outcome [3]: inactive
outcome [4]: inactive

COC(=O)NC(=S)Nc1ccccc1NC(=S)NC(=O)OC
outcome [1]: inactive
AC50 [2]: 7.45 µM (active)
outcome [4]: inactive

CCCCC(O)(Cn1cncn1)c1ccc(Cl)cc1Cl (stereo not given)
AC50 [2]: 1.9 µM (active)

COC(=O)N(C(=O)N1CO[C@@]2(C(=O)OC)Cc3cc(Cl)ccc3C2=N1)c1ccc(OC(F)(F)F)cc1
AC50 [2]: 1.9 µM (active)

CCCCC(C#N)(Cn1cncn1)c1ccc(Cl)cc1 (stereo not given)
AC50 [2]: 9.62 µM (active)
AC50 [5]: 9.54 µM (active)
outcome [8]: inactive

N#Cc1c(Cl)cccc1Cl
outcome [9]: inactive
AC50 [2]: 4.46 µM (active)
outcome [4]: inactive
outcome [5]: inactive
outcome [8]: inactive

COCc1cnc(C2=NC(C)(C(C)C)C(=O)N2)c(C(=O)O)c1 (stereo not given)
outcome [4]: inactive

CC(C)NC(=O)N1CC(=O)N(c2cc(Cl)cc(Cl)c2)C1=O
AC50 [2]: 10.4 µM (active)
outcome [4]: inactive

CC(C)=CC1C(C(=O)OCc2coc(Cc3ccccc3)c2)C1(C)C (stereo not given)
outcome [6]: inactive
AC50 [2]: 5.63 µM (active)
outcome [3]: inactive
outcome [4]: inactive
outcome [8]: inactive

Cc1cc(C)nc(Nc2ccccc2)n1
AC50 [2]: 1.9 µM (active)
AC50 [5]: 1.78 µM (active)

Cc1c(COC(=O)[C@@H]2[C@H](/C=C(\Cl)C(F)(F)F)C2(C)C)cccc1-c1ccccc1
outcome [9]: inactive
AC50 [2]: 4.37 µM (active)
outcome [3]: inactive
outcome [4]: inactive
outcome [8]: inactive

N#CN=C1SCCN1Cc1ccc(Cl)nc1
outcome [7]: inactive
AC50 [2]: 11.6 µM (active)
outcome [3]: inactive
outcome [4]: inactive

Nc1c(Cl)c(F)nc(OCC(=O)O)c1Cl
outcome [2]: inactive
outcome [3]: inactive
outcome [4]: inactive
outcome [5]: inactive
outcome [8]: inactive

CS(=O)(=O)c1ccc(C(=O)C2C(=O)CCCC2=O)c([N+](=O)[O-])c1
outcome [2]: inactive
outcome [3]: inactive
AC50 [10]: 0.000305 µM (active)
outcome [5]: inactive

COCC(C)N(C(=O)CCl)c1c(C)csc1C (stereo not given)
AC50 [2]: 11.9 µM (active)
outcome [4]: inactive
outcome [8]: inactive

CC1(C)CCC(=Cc2ccc(Cl)cc2)C1(O)Cn1cncn1 (stereo not given)
AC50 [6]: 3.47 µM (active)
AC50 [2]: 3.58 µM (active)
outcome [4]: inactive

O=C1C2CC=CCC2C(=O)N1SC(Cl)(Cl)Cl (stereo not given)
outcome [3]: inactive
outcome [4]: inactive
outcome [8]: inactive

CC(C)Nc1nc(Cl)nc(NC(C)C)n1
AC50 [6]: 7.72 µM (active)
AC50 [2]: 3.26 µM (active)
outcome [4]: inactive

CCOc1nc(C(Cl)(Cl)Cl)ns1
outcome [4]: inactive
outcome [5]: inactive

COP(=S)(OC)Oc1ccc([N+](=O)[O-])c(C)c1
outcome [7]: inactive
AC50 [2]: 0.692 µM (active)
outcome [8]: inactive

CN=C=S
outcome [2]: inactive
outcome [3]: inactive
outcome [4]: inactive
outcome [8]: inactive

CC(C)N1C(=O)N(c2ccccc2)CSC1=NC(C)(C)C
outcome [6]: inactive
AC50 [2]: 4.23 µM (active)
outcome [4]: inactive
AC50 [5]: 20 µM (active)
outcome [8]: inactive

COP(=O)(OC)O/C(C)=C/C(=O)N(C)C
outcome [6]: inactive
outcome [2]: inactive
outcome [3]: inactive
outcome [4]: inactive
outcome [8]: inactive

COC(=O)c1c(C(F)F)nc(C(F)(F)F)c(C2=NCCS2)c1CC(C)C
AC50 [6]: 9.96 µM (active)
AC50 [2]: 7.48 µM (active)
outcome [4]: inactive
outcome [5]: inactive

COP(=S)(OC)SCn1nnc2ccccc2c1=O
outcome [7]: inactive
AC50 [2]: 4.46 µM (active)
outcome [4]: inactive

Clc1nc(Cl)nc(Nc2ccccc2Cl)n1
outcome [2]: inactive
outcome [8]: inactive

COc1cc(Cl)c(OC)cc1Cl
AC50 [2]: 0.598 µM (active)
outcome [3]: inactive
outcome [4]: inactive
outcome [5]: inactive

CC(C)(C)C(=O)C(Oc1ccc(Cl)cc1)n1cncn1 (stereo not given)
outcome [7]: inactive
AC50 [2]: 4.5 µM (active)
outcome [3]: inactive
outcome [4]: inactive

CO/N=C(/C1=NOCCO1)c1ccccc1Oc1ncnc(Oc2ccccc2Cl)c1F
outcome [2]: inactive
outcome [4]: inactive
outcome [8]: inactive

CCCC(=NOCC)C1=C(O)CC(CC(C)SCC)CC1=O (stereo not given)
outcome [7]: inactive
AC50 [2]: 28.9 µM (active)
outcome [3]: inactive
outcome [4]: inactive
outcome [8]: inactive

CCCCOCN(C(=O)CCl)c1c(CC)cccc1CC
AC50 [2]: 1.11 µM (active)
outcome [3]: inactive
outcome [4]: inactive
outcome [5]: inactive

CNC(=O)N(C)c1nnc(C(C)(C)C)s1
outcome [6]: inactive
outcome [2]: inactive
outcome [3]: inactive
outcome [5]: inactive
outcome [8]: inactive

CC(C)Oc1cccc(NC(=O)c2ccccc2C(F)(F)F)c1
AC50 [6]: 20 µM (active)
AC50 [2]: 4.95 µM (active)
outcome [3]: inactive
outcome [4]: inactive
outcome [8]: inactive

O=P(O)(O)CCCl
outcome [2]: inactive
outcome [3]: inactive

CNC(=O)Oc1cccc2ccccc12
outcome [7]: inactive
AC50 [2]: 7.28 µM (active)

OC(c1ccc(Cl)cc1)(c1ccc(Cl)cc1)C(Cl)(Cl)Cl
outcome [6]: inactive
AC50 [2]: 4.08 µM (active)
outcome [4]: inactive
outcome [8]: inactive

Cc1nc(N(C)C)nc(OC(=O)N(C)C)c1C
AC50 [2]: 4.29 µM (active)
outcome [3]: inactive
outcome [4]: inactive
AC50 [5]: 20 µM (active)

CC(C)C1(C)N=C(c2ncccc2C(=O)O)NC1=O (stereo not given)
AC50 [2]: 0.000671 µM (active)
outcome [3]: inactive
outcome [4]: inactive

— PubChem BioAssay (EPA / NIEHS)
